# From PubChem BioAssay (NCI)
# This is part of a sample that, as a whole, favours compounds with a hit. Of some 83,000 tested, about 20% had one in any assay.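 A percent growth of 40 corresponds to 60% growth inhibition; 0 means no net growth; -100 means all cells died. Active threshold: below 10.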 Calls of active or inactive are those of the source.
# Tested on: MDA-MB-468 breast
# Experiment: NCI-60 one-dose screen, 48 h (100 = growth as untreated, 0 = no growth, -100 = all killed)
# Settings: 10 µM unless noted
row,SMILES,growth
1,CCCCNC(=O)NS(=O)(=O)c1ccc(N2N=C(c3ccc(C)cc3C)CC2c2ccc(N(C)C)cc2)cc1 (centres undefined),60% (inactive)
2,COc1cc(-c2nn(-c3cccc(NC(=O)c4cccc(C(F)(F)F)c4)c3)cc2-c2ccncc2)ccc1Cl,-19.4% (active)
3,Cc1cccc2c1S/C(=C/c1ccc([N+](=O)[O-])cc1)C2=O,112% (inactive)
4,O=C1CC(C(F)(F)F)Cc2nc3ccc(Br)cc3cc21 (centres undefined),94.8% (inactive)
5,CCCCCCCN(CCCCCCC)C(=N)c1ccc(OC)c2ccccc12,-85% (active)
6,CCN(CC)C(CC(=O)c1ccccc1)C(=O)c1ccccc1 (centres undefined),56.1% (inactive)
7,CC(=O)n1cc(/C=C2\N=C(c3ccc(Cl)cc3)N(c3ccc(S(=O)(=O)Nc4nccs4)cc3)C2=O)c2ccccc21,96.1% (inactive)
8,COc1cccc2cc(-c3cc4ccccc4[nH]3)/c(=N/C(=S)Nc3ccccc3)oc12,79.1% (inactive)
9,Cc1nc2sc(C(=O)Nc3ccccc3)c(N)c2cc1C(C)O (centres undefined),28.6% (inactive)
10,COc1ccc(Cn2c(Br)c3c(c2-c2cc(OC)c(OC)c(OC)c2)CCc2sc(NC(C)=O)nc2-3)cc1,22.8% (inactive)
11,Cc1ccc(S(=O)(=O)OCCCOS(=O)(=O)c2ccc(C)cc2)cc1,100% (inactive)
12,COc1cccc2nc3n(c12)C(c1c(F)cccc1F)SC3 (centres undefined),89.2% (inactive)
13,CC1CCN(Cc2ccc(NC(=O)c3cc4ccc5cccnc5c4[nH]3)cc2)CC1,21% (inactive)
14,CC1=C2[C@@H](CC1)[C@]1(C)O[C@@](C3CC3)(C[C@H]1OC(=O)CO)[C@H]2OC(=O)/C=C/c1ccccc1,83% (inactive)
